Data on 36 compounds can be found in PubChem BioAssay AID1347142 (National Center for Advancing Translational Sciences (NCATS), 2019).

Each structure is given as a SMILES string. Records with an inconclusive call do not appear. A number with no mark means an inactive call. Calls of active or inactive are those of the source. The call rests on the fitted dose curve; in most records, active means well fitted inhibition curve with a large enough effect; inconclusive means small, poorly fitted or top-dose-only effect; inactive means no such curve, though single readings can be large or run the other way.
Further: nearly all actives have a fitted effect of over 80% in size.
Potency means the concentration at half of the fitted maximal effect.
Wherever activity change, negative = inhibition is given: 0% is about no effect.

Chain of N-terminal Xaa-Pro-Lys N-methyltransferase 1 (Homo sapiens) (Q9BV86 whole entry, looked up): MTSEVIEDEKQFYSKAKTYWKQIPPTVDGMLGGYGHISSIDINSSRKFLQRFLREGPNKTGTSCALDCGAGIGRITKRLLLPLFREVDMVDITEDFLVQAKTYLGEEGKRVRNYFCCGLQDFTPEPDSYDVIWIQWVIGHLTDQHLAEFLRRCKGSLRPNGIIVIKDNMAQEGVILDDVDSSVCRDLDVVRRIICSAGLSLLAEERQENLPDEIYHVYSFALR

In the test the target is N-terminal Xaa-Pro-Lys N-methyltransferase 1 (Homo sapiens) (UniProt Q9BV86). The experiment in a line: qHTS Assay for Inhibitors of N-terminal methyltransferase 1 (NTMT1): ThioGlo3 Assay Confirmatory Screen, Round 1. The settings on record: NTMT1 SAHH-coupled ThioGlo3 fluorescence, 30 min; series mostly up to 56.8 µM; activity change, negative = inhibition: at the top concentration. A digest of the protocol:
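Human NTMT1 at 125 nM was preincubated 1 min at room temperature with compounds at various concentrations or 1 uM RCC1-6 control. Substrate mix (100 uM SAM, 10 uM SAHH, 15 uM ThioGlo3) was added, and fluorescence (Ex 340/Em 450 nm) was read at start and after 30 min, normalized to background.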
On to `COc1cc2c(NC3CCN(C(C)C)CC3)nc(N3CCC(F)(F)CC3)nc2cc1OCCCN1CCCCC1`, for which the Potency is 6.81 µM (active). On the same count and under the same terms, the same measure for `COc1cc2c(NC3CCN(C4CCCCC4)CC3)nc(N3CCCCCC3)nc2cc1OCCOCCN(C)C`: 24.1 µM (active). Regarding `C[S+](CC[C@H](N)C(=O)O)C[C@H]1O[C@@H](n2cnc3c(N)ncnc32)[C@H](O)[C@@H]1O` (stereo partly specified), the Potency entry was “inactive”. Take `Nc1ncnc2c1ncn2[C@@H]1O[C@H](C[C@@H](N)CC[C@H](N)C(=O)O)[C@@H](O)[C@H]1O`: the “activity change, negative = inhibition” value was 9.35%.

`CCNc1nc(N2CCCN(C)CC2)nc2cc(OC)c(OC)cc12`: the Potency is 34.1 µM (active). In the case of `Nc1nc(Cl)nc2c1ncn2[C@@H]1O[C@H](COP(=O)(O)OP(=O)(O)OP(=O)(O)O)[C@@H](O)[C@H]1O`, the “activity change, negative = inhibition” value was -20.5%. `Nc1nc(F)nc2c1ncn2[C@@H]1O[C@H](CO)[C@@H](O)[C@@H]1O`: the Potency entry is “inactive”. For `Nc1ncnc2c1ncn2[C@@H]1O[C@H](COP(=O)(O)OP(=O)(O)OP(=O)(O)OP(=O)(O)OC[C@@H]2O[C@H](n3cnc4c(N)ncnc43)[C@@H](O)[C@H]2O)[C@@H](O)[C@H]1O`, the “activity change, negative = inhibition” value was -8.61%. For `COc1cc2c(NC3CCN(CC4CCCCC4)CC3)nc(N3CCCN(C)CC3)nc2cc1OCCCN1CCCCC1`, the Potency was 21.5 µM (active). Still for that read-out and setting: in the case of `COc1cc2nc(N3CCN(C)CC3)nc(N3CCOCC3)c2cc1OC` it was 21.5 µM (active). Regarding `CNC(=O)[C@H]1O[C@H](n2cnc3c(NCc4cccc(I)c4)ncnc32)[C@@H](O)[C@@H]1O`, the “activity change, negative = inhibition” value is 11.8%.

On to `Nc1ncnc2c1nc(Br)n2C1OC(CO)C(O)C1O` (stereo unspecified), for which the “activity change, negative = inhibition” value was -4.56%. `Nc1ncnc2c1ncn2[C@H]1O[C@H](CO)[C@@H](O)[C@@H]1O`: the “activity change, negative = inhibition” value was -3.26%. On to `C/C(=C\CNc1ncnc2c1ncn2[C@@H]1O[C@@H](CO)[C@@H](O)[C@H]1O)CO`, for which the “activity change, negative = inhibition” value was -23.4%. For the compound `CNc1nc(N2CCN(C)CC2)nc2cc(OC)c(OC)cc12`, the Potency is 24.1 µM (active). Take `[N-]=[N+]=Nc1nc2c(N)ncnc2n1C1OC(CO)C(O)C1O` (stereo unspecified): the Potency was 21.5 µM (active).

Turning to `COc1cc2c(NC3CCN(CC4CCCCC4)CC3)nc(N3CCCN(C)CC3)nc2cc1OCCOCCN(C)C`, the Potency is 24.1 µM (active). Consider `Nc1ncnc2c1[nH]c(=O)n2C1CC(O)C(CO)O1` (stereo unspecified), for which the “activity change, negative = inhibition” value was -12.6%. Consider `COc1cc2c(NC3CCN(C)CC3)nc(N3CCCN(C)CC3)nc2cc1OCCCCCN(C)C`, for which the Potency was 24.1 µM (active). Regarding `COc1cc2c(NC3CCN(C4CCCCC4)CC3)nc(N3CCCCC3)nc2cc1OCCOCCN(C)C`, the Potency is 24.1 µM (active). Take `COc1cc2c(NC3CCN(C(C)C)CC3)nc(N3CCCCC3)nc2cc1OCCCN1CCCC1`: the Potency is 30.4 µM (active).

Turning to `COc1cc2nc(N3CCN(C)CC3)nc(NCCN(C)C)c2cc1OC`, the Potency is 24.1 µM (active). With `CCCN(C)CCCOc1cc2nc(N3CCCN(C)CC3)nc(NC3CCN(C)CC3)c2cc1OC`, the Potency was 27.1 µM (active). As for `COc1cc2c(NC3CCN(C)CC3)cc(N3CCCCN(C)CC3)cc2cc1OCCOCCN(C)C`, the Potency was 27.1 µM (active).

Take `CSc1nc(N)c2ncn([C@@H]3O[C@H](COP(=O)(O)OP(=O)(O)OP(=O)(O)O)[C@@H](O)[C@H]3O)c2n1`: the “activity change, negative = inhibition” value is 3.39%. On the same count and under the same terms, the same measure for `CSc1nc(N)c2ncn([C@H]3O[C@H](COP(=O)(O)OP(=O)(O)O)[C@@H](O)[C@@H]3O)c2n1`: -6.87%; for `COc1cc2nc(N(C)C)nc(NC3CC3)c2cc1OC`: -25.2%.

As to `COc1cc2c(NC3CCN(C)CC3)nc(N3CCCN(C)CC3)nc2cc1O`, the Potency was 24.1 µM (active). On to `Nc1ncnc2c1ncn2[C@H]1O[C@@H](CSCC[C@@H](N)C(=O)O)[C@H](O)[C@@H]1O`, for which the “activity change, negative = inhibition” value was 1900%. As to `Nc1ncnc2c1ncn2[C@H]1C[C@H](O)[C@@H](CO)O1`, the “activity change, negative = inhibition” value was -5.23%. With `NC(=O)c1ccc[n+]([C@@H]2O[C@H](COP(=O)([O-])OP(=O)(O)OC[C@H]3O[C@@H](n4cnc5c(N)ncnc54)[C@H](O)[C@@H]3O)[C@@H](O)[C@H]2O)c1`, the “activity change, negative = inhibition” value is -14.9% [at 18.9 µM]. Take `CC[C@H](C)n1cc(C)c2c(C(=O)NCc3c(C)cc(C)[nH]c3=O)cc(-c3ccc(N4CCNCC4)nc3)cc21`: the Potency was 21.5 µM (active). With `C[C@H](Cc1ccccc1)Nc1ncnc2c1ncn2[C@@H]1O[C@H](CO)C(O)[C@H]1O` (stereo partly specified), the “activity change, negative = inhibition” value is 19.6%. For `COc1cc2c(NC3CCN(C)CC3)nc(N3CCCN(C)CC3)nc2cc1OCc1ccccc1`, the Potency was 19.2 µM (active). For `CSc1nc(N)c2ncn([C@@H]3O[C@H](COP(=O)(O)OP(=O)(O)OP(=O)(O)O)C(O)[C@H]3O)c2n1` (stereo partly specified), the Potency is 21.5 µM (active). For the compound `COc1cc2nc(N3CCCCC3)nc(NC3CCN(Cc4ccccc4)CC3)c2cc1OC`, the Potency was 21.5 µM (active).
